From the supplement of paper PMC11001985 come the findings set out here.

UniProt Q15149, sequence (Q15149 whole entry): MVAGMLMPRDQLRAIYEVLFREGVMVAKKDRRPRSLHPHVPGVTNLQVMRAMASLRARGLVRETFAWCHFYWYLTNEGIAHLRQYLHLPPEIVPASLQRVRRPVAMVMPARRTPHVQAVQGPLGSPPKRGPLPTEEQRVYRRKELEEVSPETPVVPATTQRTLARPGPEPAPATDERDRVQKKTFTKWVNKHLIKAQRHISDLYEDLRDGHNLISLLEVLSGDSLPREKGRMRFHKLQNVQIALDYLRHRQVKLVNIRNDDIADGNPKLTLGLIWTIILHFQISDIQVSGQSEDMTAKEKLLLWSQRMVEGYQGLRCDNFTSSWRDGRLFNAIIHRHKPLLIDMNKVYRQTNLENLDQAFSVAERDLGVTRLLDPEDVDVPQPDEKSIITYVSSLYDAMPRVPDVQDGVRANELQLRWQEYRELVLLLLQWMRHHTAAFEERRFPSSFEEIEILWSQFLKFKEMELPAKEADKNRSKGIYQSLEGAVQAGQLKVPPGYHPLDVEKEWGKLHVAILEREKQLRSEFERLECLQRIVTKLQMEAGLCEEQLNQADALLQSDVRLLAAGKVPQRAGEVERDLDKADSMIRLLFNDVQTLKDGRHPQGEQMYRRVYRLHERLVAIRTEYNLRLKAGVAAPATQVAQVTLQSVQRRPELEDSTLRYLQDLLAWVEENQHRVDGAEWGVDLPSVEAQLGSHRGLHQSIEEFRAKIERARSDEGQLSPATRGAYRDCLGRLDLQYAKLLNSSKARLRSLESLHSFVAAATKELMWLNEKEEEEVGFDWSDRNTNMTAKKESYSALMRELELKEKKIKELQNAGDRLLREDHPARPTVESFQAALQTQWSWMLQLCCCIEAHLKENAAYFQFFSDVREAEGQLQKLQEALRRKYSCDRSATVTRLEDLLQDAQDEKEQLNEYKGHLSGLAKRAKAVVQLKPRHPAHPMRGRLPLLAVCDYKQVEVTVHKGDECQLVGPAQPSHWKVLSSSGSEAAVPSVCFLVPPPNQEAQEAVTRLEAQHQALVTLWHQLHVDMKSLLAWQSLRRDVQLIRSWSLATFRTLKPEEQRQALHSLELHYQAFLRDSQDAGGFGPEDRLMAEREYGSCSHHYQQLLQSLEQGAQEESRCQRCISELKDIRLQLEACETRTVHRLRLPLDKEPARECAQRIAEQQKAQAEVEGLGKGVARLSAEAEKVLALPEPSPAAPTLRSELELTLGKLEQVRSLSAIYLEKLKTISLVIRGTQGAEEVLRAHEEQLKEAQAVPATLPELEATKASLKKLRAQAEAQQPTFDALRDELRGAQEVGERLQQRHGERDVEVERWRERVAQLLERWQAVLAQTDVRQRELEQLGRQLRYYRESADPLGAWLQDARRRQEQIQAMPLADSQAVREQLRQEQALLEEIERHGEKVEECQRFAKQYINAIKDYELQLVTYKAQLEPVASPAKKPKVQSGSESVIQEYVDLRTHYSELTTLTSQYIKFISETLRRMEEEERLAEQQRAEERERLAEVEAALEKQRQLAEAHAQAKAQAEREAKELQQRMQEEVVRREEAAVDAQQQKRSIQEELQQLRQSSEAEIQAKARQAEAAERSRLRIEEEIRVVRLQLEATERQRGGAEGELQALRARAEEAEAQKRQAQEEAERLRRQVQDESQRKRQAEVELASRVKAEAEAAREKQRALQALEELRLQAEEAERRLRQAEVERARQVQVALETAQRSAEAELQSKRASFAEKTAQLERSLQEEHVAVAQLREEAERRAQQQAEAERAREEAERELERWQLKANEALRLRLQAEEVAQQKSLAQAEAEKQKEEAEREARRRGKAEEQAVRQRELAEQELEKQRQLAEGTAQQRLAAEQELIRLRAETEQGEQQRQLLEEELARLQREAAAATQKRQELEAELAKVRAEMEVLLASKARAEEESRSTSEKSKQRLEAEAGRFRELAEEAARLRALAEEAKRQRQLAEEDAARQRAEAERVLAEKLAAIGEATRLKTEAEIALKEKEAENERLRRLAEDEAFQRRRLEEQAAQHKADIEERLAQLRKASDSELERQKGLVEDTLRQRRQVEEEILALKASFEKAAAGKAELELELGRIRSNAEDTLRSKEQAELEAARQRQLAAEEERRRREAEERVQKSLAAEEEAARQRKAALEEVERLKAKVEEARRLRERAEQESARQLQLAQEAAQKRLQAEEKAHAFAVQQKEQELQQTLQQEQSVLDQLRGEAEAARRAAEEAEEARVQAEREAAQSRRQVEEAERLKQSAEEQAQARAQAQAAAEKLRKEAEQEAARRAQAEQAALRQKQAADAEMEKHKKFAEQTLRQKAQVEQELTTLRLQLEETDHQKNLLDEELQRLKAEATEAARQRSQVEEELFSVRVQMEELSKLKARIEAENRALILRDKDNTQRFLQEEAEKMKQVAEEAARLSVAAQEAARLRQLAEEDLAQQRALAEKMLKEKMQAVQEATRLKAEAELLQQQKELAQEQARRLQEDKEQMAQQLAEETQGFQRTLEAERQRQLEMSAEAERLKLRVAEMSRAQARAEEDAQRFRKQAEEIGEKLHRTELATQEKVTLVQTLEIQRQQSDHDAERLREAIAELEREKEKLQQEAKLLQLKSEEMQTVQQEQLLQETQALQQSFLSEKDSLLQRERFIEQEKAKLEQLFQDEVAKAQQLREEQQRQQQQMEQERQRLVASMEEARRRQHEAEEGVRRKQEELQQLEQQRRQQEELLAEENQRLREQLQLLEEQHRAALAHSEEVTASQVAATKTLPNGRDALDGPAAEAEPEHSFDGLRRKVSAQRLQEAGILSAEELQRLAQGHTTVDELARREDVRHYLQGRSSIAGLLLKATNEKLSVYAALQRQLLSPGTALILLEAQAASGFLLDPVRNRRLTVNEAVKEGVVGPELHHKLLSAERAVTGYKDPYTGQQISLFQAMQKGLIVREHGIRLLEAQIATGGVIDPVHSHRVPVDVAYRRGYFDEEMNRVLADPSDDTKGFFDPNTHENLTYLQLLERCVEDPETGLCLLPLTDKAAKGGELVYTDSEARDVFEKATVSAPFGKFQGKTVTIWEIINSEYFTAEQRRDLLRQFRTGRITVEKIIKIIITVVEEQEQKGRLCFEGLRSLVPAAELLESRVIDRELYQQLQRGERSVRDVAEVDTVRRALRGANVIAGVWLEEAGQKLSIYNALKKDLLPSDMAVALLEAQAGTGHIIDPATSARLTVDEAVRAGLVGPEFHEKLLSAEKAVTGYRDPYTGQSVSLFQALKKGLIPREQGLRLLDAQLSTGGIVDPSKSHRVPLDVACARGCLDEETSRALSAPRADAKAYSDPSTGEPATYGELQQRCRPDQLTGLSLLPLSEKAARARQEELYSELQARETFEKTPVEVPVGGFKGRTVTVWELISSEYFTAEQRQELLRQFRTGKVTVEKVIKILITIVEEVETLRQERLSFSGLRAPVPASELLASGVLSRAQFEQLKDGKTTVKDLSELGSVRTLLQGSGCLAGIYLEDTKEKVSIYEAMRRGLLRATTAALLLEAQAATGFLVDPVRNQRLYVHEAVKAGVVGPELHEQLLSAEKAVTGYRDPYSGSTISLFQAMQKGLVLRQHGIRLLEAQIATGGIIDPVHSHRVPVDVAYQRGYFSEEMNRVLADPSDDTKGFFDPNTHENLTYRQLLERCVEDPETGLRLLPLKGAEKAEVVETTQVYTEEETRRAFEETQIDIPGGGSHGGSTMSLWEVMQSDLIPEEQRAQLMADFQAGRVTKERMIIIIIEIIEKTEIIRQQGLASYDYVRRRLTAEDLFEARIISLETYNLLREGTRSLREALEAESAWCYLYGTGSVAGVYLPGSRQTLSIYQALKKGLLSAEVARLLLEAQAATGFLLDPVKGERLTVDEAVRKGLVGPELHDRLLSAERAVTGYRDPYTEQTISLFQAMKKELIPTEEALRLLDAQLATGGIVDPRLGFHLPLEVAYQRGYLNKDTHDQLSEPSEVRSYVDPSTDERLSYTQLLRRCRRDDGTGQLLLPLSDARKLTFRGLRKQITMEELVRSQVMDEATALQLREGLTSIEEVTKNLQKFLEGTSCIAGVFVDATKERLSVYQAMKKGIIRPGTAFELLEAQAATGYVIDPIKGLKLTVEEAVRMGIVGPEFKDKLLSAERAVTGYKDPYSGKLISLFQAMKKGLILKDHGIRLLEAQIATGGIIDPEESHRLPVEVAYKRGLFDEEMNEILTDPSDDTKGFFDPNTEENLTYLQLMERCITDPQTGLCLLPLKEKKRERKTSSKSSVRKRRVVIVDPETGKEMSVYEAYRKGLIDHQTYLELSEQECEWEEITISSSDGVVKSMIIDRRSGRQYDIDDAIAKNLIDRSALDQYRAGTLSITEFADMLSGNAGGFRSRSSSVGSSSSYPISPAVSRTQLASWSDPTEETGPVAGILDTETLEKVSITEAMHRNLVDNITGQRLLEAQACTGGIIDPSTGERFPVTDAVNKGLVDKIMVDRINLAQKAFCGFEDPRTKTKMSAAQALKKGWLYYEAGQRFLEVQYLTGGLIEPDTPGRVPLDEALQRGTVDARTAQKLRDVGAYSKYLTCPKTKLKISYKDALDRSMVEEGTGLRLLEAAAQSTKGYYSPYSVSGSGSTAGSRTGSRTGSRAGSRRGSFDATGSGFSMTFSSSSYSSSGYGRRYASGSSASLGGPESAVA
UniProt P62316, sequence (P62316 whole entry): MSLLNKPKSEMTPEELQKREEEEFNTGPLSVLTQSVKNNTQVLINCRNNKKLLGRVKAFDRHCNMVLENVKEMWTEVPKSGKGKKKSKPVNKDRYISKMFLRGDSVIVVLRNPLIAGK
UniProt P63218, sequence (P63218 whole entry): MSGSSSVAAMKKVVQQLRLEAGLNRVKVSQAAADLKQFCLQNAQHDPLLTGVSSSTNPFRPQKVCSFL
UniProt P48509, sequence (P48509 whole entry): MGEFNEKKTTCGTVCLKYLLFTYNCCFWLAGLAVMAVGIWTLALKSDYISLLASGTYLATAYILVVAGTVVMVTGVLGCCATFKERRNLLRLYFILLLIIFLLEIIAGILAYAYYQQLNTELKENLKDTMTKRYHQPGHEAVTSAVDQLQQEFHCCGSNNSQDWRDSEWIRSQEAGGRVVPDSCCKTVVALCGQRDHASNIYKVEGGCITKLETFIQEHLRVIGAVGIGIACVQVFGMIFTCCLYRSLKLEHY

Compound in this test: C#CCNC(=O)CCSSCCC(=O)NCCc1ccc(C=O)c(C=O)c1
In words: lysine labeling ratio R10:1 (500 µM / 50 µM probe), SILAC-ABPP in living cells; higher = lower intrinsic lysine reactivity toward the probe, active = 2 or less. As to conditions: HeLa; probe concentrations 500 vs 50 µM. An outline of the steps: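 Living SILAC light and heavy HeLa cells in PBS at room temperature were treated with an alkyne-tagged, disulfide-linked lysine probe at 50 µM or 500 µM, with forward and reverse label swaps. The mixed lysates were clicked to biotin-azide, digested with trypsin, captured on neutravidin, released with DTT, alkylated and run by LC-MS/MS on a TIMS-TOF Pro. R for each lysine is the filtered median high-probe/low-probe MS1 peptide ratio, taken again as the median over forward and reverse replicates. Any value above 20 is set to 20.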
In the case of “HSPG2 (lysine site: K1414) (UniProt P98160)”, the “lysine labeling ratio R10:1” value is 1.42 (active). The result for “SLC25A11 (lysine site: K57) (UniProt Q02978)” reads 1.95 (active); that for “CD109 (lysine site: K494) (UniProt Q6YHK3)”, 8.05 (inactive). Take “COL5A1 (lysine site: K164) (UniProt P20908)”: the “lysine labeling ratio R10:1” value is 3.25 (inactive). Turning to “GHITM (lysine site: K76) (UniProt Q9H3K2)”, the “lysine labeling ratio R10:1” value is 4.44 (inactive). With “SLC12A7 (lysine site: K393) (UniProt Q9Y666)”, the “lysine labeling ratio R10:1” value was 3.46 (inactive). With “PDIA4 (lysine site: K637) (UniProt P13667)”, the “lysine labeling ratio R10:1” value is 2.44 (inactive). As for UniProt Q29980 (lysine site: K196), the figure is 4.62 (inactive). The result for “CACYBP (lysine site: K220) (UniProt Q9HB71)” reads 1.74 (active). As for “EHD2 (lysine site: K220) (UniProt Q9NZN4)”, the figure is 2.14 (inactive); as for “BPTF (lysine site: K604) (UniProt Q12830)”, 8.91 (inactive). On to “ITGB1 (lysine site: K100) (UniProt P05556)”, for which the “lysine labeling ratio R10:1” value is 10.5 (inactive). For “GAS1 (lysine site: K137) (UniProt P54826)”, the “lysine labeling ratio R10:1” value is 3.54 (inactive).

Turning to UniProt Q15149 (lysine site: K3968), the “lysine labeling ratio R10:1” value was 2.71 (inactive). For “TLN1 (lysine site: K428) (UniProt Q9Y490)”, the “lysine labeling ratio R10:1” value is 2.34 (inactive). The result for “CD151 (lysine site: K186) (UniProt P48509)” reads 6.68 (inactive); that for “ATP6V0A1 (lysine site: K70) (UniProt Q93050)”, 0.55 (active). For “PLPP3 (lysine site: K187) (UniProt O14495)”, the “lysine labeling ratio R10:1” value is 2.06 (inactive). As for UniProt P62750 (lysine site: K152), the figure is 4.64 (inactive). Consider “SLC3A2 (lysine site: K615) (UniProt P08195)”, for which the “lysine labeling ratio R10:1” value is 3.54 (inactive). The result for “PDIA6 (lysine site: K245) (UniProt Q15084)” reads 1.95 (active); that for “FGB (lysine site: K422) (UniProt P02675)”, 2.18 (inactive); that for “EFNB2 (lysine site: K163) (UniProt P52799)”, 1.53 (active). As for UniProt P48060 (lysine site: K200), the figure is 3.31 (inactive); as for “NUMA1 (lysine site: K1475) (UniProt Q14980)”, 5.25 (inactive); as for “ITGA6 (lysine site: K615) (UniProt P23229)”, 6.91 (inactive). Regarding “PGAM1 (lysine site: K39) (UniProt P18669)”, the “lysine labeling ratio R10:1” value was 3.67 (inactive).

Turning to “DSG2 (lysine site: K72) (UniProt Q14126)”, the “lysine labeling ratio R10:1” value is 2.67 (inactive).

Consider “SPTBN1 (lysine site: K1684) (UniProt Q01082)”, for which the “lysine labeling ratio R10:1” value is 1.83 (active).

For “FLNA (lysine site: K916) (UniProt P21333)”, the “lysine labeling ratio R10:1” value is 1.76 (active). For “TUBA1A (lysine site: K336) (UniProt Q71U36)”, the “lysine labeling ratio R10:1” value was 2 (active).

UniProt P55285 (lysine site: K276): the “lysine labeling ratio R10:1” value was 1.67 (active). “MSLN (lysine site: K306) (UniProt Q13421)”: the “lysine labeling ratio R10:1” value is 1.74 (active). The result for UniProt P62316 (lysine site: K18) reads 2.06 (inactive). The result for “FLNA (lysine site: K1372) (UniProt P21333)” reads 2.93 (inactive); that for UniProt Q15149 (lysine site: K792), 1.45 (active); that for UniProt P63218 (lysine site: K12), 5.18 (inactive). The result for “ARPC3 (lysine site: K29) (UniProt O15145)” reads 1.49 (active); that for UniProt P02768 (lysine site: K229), 5.69 (inactive); that for “NECTIN3 (lysine site: K249) (UniProt Q9NQS3)”, 5.88 (inactive).
